An excerpt weighted towards active compounds, which were near 3.2% of everything screened.
AMA1 RON2 block = AMA1-RON2 (P. falciparum) interaction inhibition; AlphaScreen AMA1-biotinylated RON2 peptide binding; Potency, µM (doses to about 58.2 µM), for inactives: at the highest dose activity change, negative = inhibition, most hits filed as inhibitors; 0.2% of 360,000 active;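 also: 0% = vehicle wells and -100% = peptide control; nearly all actives have a fitted effect of over 45% in size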
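AMA1 (3D7) with his tag at 25 nM final met compounds first, then biotinylated RON2 peptide at 25 nM; detection used donor plus acceptor beads, 10 µg/mL apiece, read by AlphaScreen after 30 min at room temperature.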
Sm TGR block = blocks Schistosoma mansoni thioredoxin glutathione reductase. Potency, µM (titrated, usually from 114 µM), for inactives: at the top dose activity change, negative = inhibition, actives largely listed as inhibitors. AID 485364. Q962Y6. 3% of 360,000 active. purified TGR, DTNB reduction, TNB absorbance 405 nm; also: nearly all actives have a fitted effect of over 60% in size
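Kinetic colorimetric format: TGR-catalysed, NADPH-driven DTNB reduction monitored via TNB absorbance. Enzyme dispensed at 20 nM; compound exposure 15 min at room temperature before reaction start.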
RE007 growth inh = less growth of the S. pombe RE007 Vpr strain | S. pombe RE007 Vpr strain, BacTiter-Glo ATP luminescence, 24 h | Potency, µM (top dose mostly 92.2 µM), for the others: at the highest dose activity change, negative = less growth, most hits filed as inhibitors | 0.21% of 360,000 active | AID 651644; active = well fitted falling curve with a large enough effect; inconclusive = small, poorly fitted or top-dose-only effect; inactive = no such curve, though single readings can be large or run the other way; also: nearly all actives have a fitted effect of over 50% in size
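Fission yeast strain RE007, carrying one chromosomally integrated HIV-1 vpr copy, was seeded at OD 0.01 in PMG+AL medium with 23 nL pinned compound. After 24 h at 30 °C and 99% humidity, viability was read by BacTiter-Glo luminescence.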
LmPK inhibitor = inhibitors of Leishmania mexicana pyruvate kinase; purified LmPK, Kinase-Glo ATP luminescence, 1 h; Potency, µM (series often up to 57.5 µM), for inactives: at the highest dose activity change, negative = inhibition, most hits filed as inhibitors; 0.37% of 290,000 active; AID 1721
Target sequence (Q27686 whole entry, looked up): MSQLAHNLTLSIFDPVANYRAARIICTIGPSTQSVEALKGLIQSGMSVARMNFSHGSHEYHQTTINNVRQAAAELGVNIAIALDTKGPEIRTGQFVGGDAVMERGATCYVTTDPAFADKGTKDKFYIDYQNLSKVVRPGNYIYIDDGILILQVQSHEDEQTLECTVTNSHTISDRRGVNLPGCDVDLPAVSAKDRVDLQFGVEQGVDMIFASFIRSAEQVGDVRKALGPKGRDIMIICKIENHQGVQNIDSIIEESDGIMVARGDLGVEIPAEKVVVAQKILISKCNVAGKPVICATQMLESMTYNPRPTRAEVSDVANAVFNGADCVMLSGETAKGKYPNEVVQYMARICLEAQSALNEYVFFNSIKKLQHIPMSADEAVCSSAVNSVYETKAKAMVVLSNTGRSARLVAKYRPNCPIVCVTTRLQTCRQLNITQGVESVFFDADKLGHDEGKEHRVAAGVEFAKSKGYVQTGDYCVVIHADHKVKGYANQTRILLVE
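In 50 mM imidazole pH 7.2 with 7 mM MgCl2, LmPK (0.1 nM) turned over PEP (0.5 mM) and ADP (0.1 mM) for 1 h at room temperature. Luciferase read-out of ATP.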
TbPYK inhibitor = T. brucei pyruvate kinase inhibition; Potency, µM (titrated, usually from 76.8 µM), without a hit: at the highest dose activity, negative = inhibition, actives largely listed as inhibitors; TbPYK enzyme, Kinase-Glo Plus ATP luminescence, 45 min; 0.12% of 410,000 active; Q57TT1; also: nearly all actives have a fitted effect of over 50% in size
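Readout: single end-point luminescence (Kinase-Glo Plus, 10 min). Reaction conditions were TbPYK/substrate plus 130 uM ADP, 45 min at RT, pH 7.2 TEA buffer. No-enzyme wells served as controls, and data were normalized before concentration-response fitting.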
* = called active by the depositor; ? = inconclusive; / = no result shown; [ ] = another dose, or the depositor's remark. Unless noted, calls follow the shape of the dose curve; as a rule, active = well fitted curve in the direction sought with a large enough effect; inconclusive = small, poorly fitted or top-dose-only effect, or another doubt; inactive = no such curve, though single readings can be large; an effect the other way counts as inactive or inconclusive. Unless noted, % is scaled to controls: 0 for no effect and ±100 for the full control effect; potency is read from the fitted curve at half-maximal effect.

SMILES | AMA1 RON2 block | Sm TGR block | RE007 growth inh | LmPK inhibitor | TbPYK inhibitor
CCc1ccc(OCc2nc(-c3ccccn3)no2)c(Br)c1 | 2% | -11% | -24% | ? | -1%
COc1c(Cl)cccc1-c1cn2ccccc2n1 | -12% | 11% | ? | 7.1µM* | -11%
CCc1ccc(C2=C(C)C(N3CCC(C(=O)NCCc4ccco4)CC3)=NS2(=O)=O)cc1 | / | -13% | / | / | -7%
Fc1ccc(Nc2nc3ccccc3c3nncn23)c(Cl)c1 | / | 4% | / | / | 3%
C#CCNC(=O)C1=C[C@H](c2ccc3c(c2)OCO3)[C@@H](CCCO)[C@H](OCC)O1 | -3% | 45µM* | 13% | 2% | 1%
CN1CCCN(Cc2nc(-c3ccc(Cl)cc3)no2)CC1 | 8% | 18µM* | -3% | 2% | 0%
COc1cc(-c2n[nH]c(=S)n2-c2ccc(Br)cc2)cc(OC)c1OC | 95% | -18% | 1% | ? | ?
O=C(NCc1ccco1)c1cccc(S(=O)(=O)N2CCCCC2)c1 | -5% | 25µM* | -12% | 6% | -7%
N#CC1=C(SCc2ccccc2)NC(=O)CC1c1ccco1 (centres undefined) | -21% | 35µM* | 0% | 3% | -13%
CC(=O)Nc1ccc(Nc2nc(Cl)nc(Nc3ccc(NC(C)=O)cc3)n2)cc1 | -18% | 35µM* | -14% | -9% | 3%
O=C(CCCC(=O)OCC(=O)c1ccc(Cl)cc1Cl)Nc1cc(C(F)(F)F)ccc1Cl | 7% | 89µM* | -12% | -7% | 1%
COCCn1c(C)cc(O)c(C(=O)Nc2cccc(Cl)c2)c1=O | ? | 4% | -4% | -4% | 6%
CCc1cccc(-n2nnc(-c3nsc(NC(=O)c4cccs4)n3)c2C)c1 | / | -1% | / | / | 5%
CCc1ccc(C(=O)CSc2nc(-c3ccccc3)nc3c2CCCC3)cc1 | / | 1% | / | / | 6%
O=C(Nc1ccccc1)C(Cl)C(=O)c1ccccc1 (centres undefined) | -8% | -26% | 7.1µM* | 10% | -30%
COc1cccc2c1Oc1ncccc1N(C(=O)CCC(=O)NCc1ccc(N(C)C)cc1)C2 | / | ? | / | / | -13%
CCOc1ccc(CNC(=O)C2CCN(c3nc4ccccc4nc3C(F)(F)F)CC2)cc1OC | / | 1% | / | / | -15%
Cc1ccccc1CNCc1c(C(=O)O)c(C)n(Cc2ccc(F)cc2Cl)c1C | / | 5% | / | / | -7%
CCc1cc[n+](-c2nc([O-])sc2C=O)cc1 | -3% | ? | -2% | -4% | -9%
O=C(CCl)Nc1cccc(S(=O)(=O)NC2=NCCC2)c1 | -6% | 6.3µM* | 15% | -1% | 1%
O=C(Cc1ccccc1)Nc1cccc(N2C(=O)C=CC2=O)c1 | 9% | 0.45µM* | -18% | 19% | ?
Cc1ccc(-c2nc(CSCC(=O)N3CCN(C(=O)c4ccco4)CC3)c(C)o2)cc1 | 3% | 40µM* | 4% | 14% | -3%
CC1(C)Cc2c(c(-c3ccco3)nc3sc4c(NCC5CCCO5)ncnc4c23)CO1 (centres undefined) | 6% | 79µM* | / | 1% | ?
O=c1c(C(c2nnnn2C2CCCCC2)N2CCCCC2)coc2ccc(Cl)cc12 (centres undefined) | 1% | 28µM* | -15% | -7% | -16%
COc1cc([N+](=O)[O-])ccc1N1C(=O)C2C3C=CC(C4CC34)C2C1=O (centres undefined) | -5% | 45µM* | 4% | 0% | -26%
SMILES | AMA1 RON2 block | Sm TGR block | RE007 growth inh | LmPK inhibitor | TbPYK inhibitor
COC(=O)c1ccc(CSc2c(C(C)C)cnc3c2c(=O)n(C)c(=O)n3C)cc1 | / | 0% | / | / | ?
CCCC(=O)N1c2nc(C(C)C)nn2C2(CCCCC2)[C@@H]2CCCC[C@@H]21 | / | -4% | / | / | 1%
COc1ccc(CNC(=O)COC(=O)/C=C/c2ccco2)cc1 | -6% | 35µM* | -4% | 5% | 0%
Cc1ccc2sc(N(Cc3cccnc3)C(=O)CCOc3ccccc3)nc2c1C | / | 35µM* | / | / | -1%[15.4 µM]
CC[C@H](OC(C)=O)C(C[C@H](C)NC)(c1ccccc1)c1ccccc1 | / | / | / | / | -5%[157 µM]
c1ccn2cc(-c3ccc4c(c3)OCO4)cc2c1 | -7% | 45µM* | -11% | -11% | -8%
CC1=CC(c2ccc(Cl)cc2)n2nc(N3C(=O)CCC3=O)nc2N1 (centres undefined) | 21% | -5% | 5% | 2% | -3%
Cc1nc([N+](=O)[O-])c(Br)n1CC(=O)c1ccc(Br)cc1 | 0% | 11µM* | -9% | 8% | -2%
Cc1nc([N+](=O)[O-])c(Br)n1CC(=O)c1ccccc1 | -6% | 4µM* | 1% | -9% | -2%
CCC(Sc1ncccc1C(=O)OCCN1CCCC1=O)C(=O)NCc1ccco1 (centres undefined) | 4% | 45µM* | 14% | 4% | -7%
N=c1sccn1CC(=O)Nc1ccc(S(N)(=O)=O)cc1 | 31% | 45µM* | 0% | -3% | 1%
CCOC(=O)c1sc(S(C)=O)c2c1CCc1conc1-2 (centres undefined) | -2% | 1µM* | 4% | 8% | -20%
O=C(c1ccccc1)c1ccc2nc(N3CCN(C(=O)c4ccco4)CC3)c3nncn3c2c1 | 0% | 45µM* | -1% | 12% | 4%
CC(=O)OCC1=C(C(=O)O)N2C(=O)C(NC(=O)C(C)Cn3nc(C)c(Cl)c3C)C2SC1 (centres undefined) | 24% | 28µM* | -7% | 2% | -5%
CC1=C[C@@H]2c3cccc4[nH]cc(c34)C[C@H]2N(C)C1 | -9% | 2.2µM* | 3% | -7% | -1%
CC1(C)CC(=O)C(Sc2ccccc2)=C(O)C1 | 6% | 10µM* | 6% | -4% | 0%
O=[N+]([O-])c1ccc2c(c1)nc1n2CCN(CC2CCCO2)C1 (centres undefined) | 10% | ? | -11% | 3% | -3%
CC(C)(C)C(=O)OCc1cc(=O)n2nc(C3CC3)sc2n1 | / | -10% | / | / | 2%
CCOc1ccc(C2c3c(oc4ccccc4c3=O)C(=O)N2Cc2ccc3c(c2)OCO3)cc1 (centres undefined) | / | 7% | / | / | -4%
COc1cc(-c2nc(Cn3nnc(C(=O)Nc4cc(C)cc(C)c4)c3C)c(C)o2)cc(OC)c1OC | / | -1% | / | / | 5%
C#CCNC(=O)C1=C[C@@H](c2ccc(Br)cc2)C[C@@H](OCCCCO)O1 | -5% | 0% | 3% | 3% | 2%
CC(=O)NNc1nc(-c2ccc(NC(C)=O)cc2)cs1 | 68% | 40µM* | 19% | 1% | -8%
Cc1ccc(-n2nc(C)c3nc(CCC(=O)Nc4cccc(C)c4C)c(=O)n(C)c32)cc1 | / | 4% | / | / | 3%
N#CC1=C2SCN(Cc3ccco3)CN2C(=O)CC1c1c(F)cccc1Cl (centres undefined) | 3% | 45µM* | -4% | 15% | ?

Compound activity as filed in PubChem.
